Screening results deposited in PubChem BioAssay by The Scripps Research Institute Molecular Screening Center.
FBW7 activator – human FBW7 E3 ligase activation, primary screen | Q969H0 | AlphaScreen FBW7–phospho-cyclin E peptide binding, activator screen | normalized activity (activation), % at 26.1 µM | hit rate 0.13% among 650,000; in the data active = normalized activity above about 1.9%;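 also: purified mutant Fbw7 with reduced substrate affinity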
GPR151 ag – human GPR151 activation; PathHunter beta-arrestin GPR151 cells, luminescence; activation, % at 11.2 µM; hit rate 1% among 650,000; AID 1508602; in the data active = activation above about 4.9%;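 also: 0% = median of compound wells and 100% = cells with positive control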
TEAD-YAP inh – TEAD-YAP interaction inhibition; HEK-TIYL cells, TEAD-Gal4/YAP UAS-luciferase luminescence; AID 1259422; hit rate 1.4% among 640,000; inhibition, % at 9.12 µM; in the data active = inhibition above about 32%;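 also: 0% = median of test compound wells and 100% = reference inhibitor wells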
MITF primary – human MITF inhibition, primary screen. O75030. AlphaScreen MITF homodimerization, bead proximity signal. inhibition, % at 2.6 µM. hit rate 0.91% among 650,000; in the data active = inhibition above about 50%;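 also: 0% = vehicle wells with protein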
Target sequence (O75030 whole entry, looked up): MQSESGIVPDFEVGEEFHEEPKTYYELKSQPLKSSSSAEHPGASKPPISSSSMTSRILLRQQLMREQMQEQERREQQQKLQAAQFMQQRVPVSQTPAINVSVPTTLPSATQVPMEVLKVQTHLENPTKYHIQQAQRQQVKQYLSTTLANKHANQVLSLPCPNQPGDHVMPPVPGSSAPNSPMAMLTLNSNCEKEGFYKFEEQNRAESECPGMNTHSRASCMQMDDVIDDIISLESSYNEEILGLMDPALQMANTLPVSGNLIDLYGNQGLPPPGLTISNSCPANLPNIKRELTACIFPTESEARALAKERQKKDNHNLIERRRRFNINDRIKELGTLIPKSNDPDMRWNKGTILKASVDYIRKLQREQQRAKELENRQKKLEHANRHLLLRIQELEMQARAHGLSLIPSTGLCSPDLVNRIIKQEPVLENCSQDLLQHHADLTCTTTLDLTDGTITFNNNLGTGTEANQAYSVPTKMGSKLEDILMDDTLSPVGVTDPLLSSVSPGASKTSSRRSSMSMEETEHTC
GPR151 confirm – human GPR151 activation, confirmation screen; shares compounds with GPR151 ag; GPR151 PathHunter beta-arrestin cells, luminescence, 90 min; % of EA-reagent control over plate median; activation, % at 11.2 µM; 6,700 tested, under 10 active; AID 1508609;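 active = mean percent activation across replicates above the confirmation screen cutoff of 4.91%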
GPR119 ag – counter-screen for GPR151 activators: effect on human GPR119 | shares compounds with GPR151 ag | GPR119 PathHunter beta-arrestin cells, luminescence, 90 min; 0 = compound-well median, 100 = enzyme-acceptor control | activation, % at 11.2 µM | hit rate 0.3% among 6,700 | AID 1508611;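 active = mean percent activation in the counterscreen above 29.09%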;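 also: counterscreen on off-target GPR119 to flag nonselective hits from the GPR151 activator screen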
Starred values were filed as active, the others as inactive; x = not tested or not shown. Shown are actives, neighbours in structure and some others; about 3.4% of the full set was active somewhere.

SMILES | FBW7 activator | GPR151 ag | TEAD-YAP inh | MITF primary | GPR151 confirm | GPR119 ag
CC1=C(C(=O)NCCc2ccc(S(N)(=O)=O)cc2)C2(CCCCC2)OC1=O | -0.2 | 1.4 | -3.2 | -7.9 | x | x
Cc1cccc(CN2CCC(N3CCC[C@H]3CO)CCC2=O)c1 (some centres undefined) | 0.0 | 10.9* | 5.3 | -1.9 | 0.4 | -7.0
O=C(O)CN(Cc1ccc(Cl)cc1)S(=O)(=O)c1ccc(Cl)cc1 | 0.0 | 5.1* | 3.3 | -7.7 | 0.1 | -6.1
C1=CC2CC1CC2CN1CCN(C2CCCCC2)CC1 (centres undefined) | 0.0 | -0.1 | 7.4 | 47.9 | x | x
CCn1c(SCC(=O)N/N=C(/C)c2ccc(OC)cc2)nc2ccccc21 | 0.4 | 6.8* | 13.5 | 19.5 | -0.7 | -4.5
COc1cc(/C=N/NC(=O)CCN2CCN(C)CC2)ccc1O | 0.3 | 0.0 | -4.4 | 22.8 | x | x
O=C(Nc1cccnc1)c1ccc2c(c1)C(=O)N(C1CCCCC1)C2=O | 0.1 | -1.5 | -5.7 | -3.9 | x | x
CC(C)(C)c1nnc(NC(=O)CSc2ccccc2)s1 | 0.2 | 0.5 | -15.4 | -1.4 | x | x
CCn1cc(CCC(=O)NC(C)C)c2ccccc21 | 0.4 | 5.6* | -0.8 | 3.1 | 0.4 | 8.5
C1=C(c2nc3ccc(-c4ccncc4)cc3[nH]2)CCOc2ccccc21 | 0.2 | 10.0* | 8.2 | -0.5 | 0.7 | 20.7
CC(C)CC(=O)Nc1nn2c(-c3cccs3)nnc2s1 | -0.1 | 5.5* | -8.3 | -0.3 | -0.1 | -5.5
Cc1cc(C)c2nc(N(CCn3cccn3)C(=O)C3CC3)sc2c1 | -0.2 | 6.1* | -7.3 | 9.0 | 0.2 | -2.5
C#CCN1CCC(N2CCN(c3ccccc3)CC2)CCC1=O (centres undefined) | -0.1 | 1.5 | 3.3 | -7.5 | x | x
N/C(=N\OC(=O)c1ccncc1)c1cccnc1 | 0.7 | 5.8* | -19.9 | 12.0 | -0.3 | 0.3
Oc1ccc(-c2cnn3c(NCc4ccc(F)cc4)ccnc23)cc1 | -0.1 | 6.5* | -25.9 | 5.8 | 0.7 | 1.6
CCOc1ccccc1/C=C1\N=C(c2cccc(C)c2)OC1=O | 0.0 | 9.7* | -10.6 | 0.6 | -0.5 | 0.3
Cc1cccc2cc(C#N)c(NCCNC(=O)c3cccnc3)nc12 | 0.0 | -0.2 | -5.8 | -13.0 | x | x
COc1ccc(-c2nc(N3CCN(C)CC3)[nH]c(=O)c2C#N)cc1 | 0.1 | -1.1 | -2.1 | 4.0 | x | x
COc1ccc(-c2noc(N3CCC(C(=O)NCc4ccc5c(c4)OCO5)CC3)n2)cc1 | 0.0 | 7.9* | -0.5 | 9.0 | 0.3 | 2.6
Cc1ccc(OCCN2CCNCC2)c(C)c1 | -0.2 | 0.2 | -5.8 | 44.1 | x | x
CC1Sc2cc(S(=O)(=O)CCC(=O)Nc3ccccc3F)ccc2NC1=O (centres undefined) | -0.1 | 5.3* | -2.5 | -1.2 | -0.5 | -7.0
COc1ccccc1N1CCN(C(=O)c2cccc(F)c2)CC1 | 0.2 | -2.2 | 0.4 | 6.2 | x | x
Brc1ccc(Nc2cccnc2)nc1 | -0.1 | 10.8* | 0.3 | -2.1 | 1.3 | 4.3
N#Cc1ccccc1CS(=O)(=O)c1nc2ncccc2[nH]1 | 0.0 | 0.9 | -0.6 | 2.2 | x | x
COCCNC(=O)c1ccccc1I | 0.0 | -0.4 | -2.0 | 0.9 | x | x
SMILES | FBW7 activator | GPR151 ag | TEAD-YAP inh | MITF primary | GPR151 confirm | GPR119 ag
COc1cc(OC)cc(C(=O)N2CCN(Cc3cccc(Br)c3)CC2)c1 | -0.2 | -1.6 | 5.0 | 41.1 | x | x
CCOc1cc(CNc2ccc(N(C)C)cc2)ccc1OCC(=O)NC(C)(C)C | -0.3 | -0.3 | 19.4 | 7.3 | x | x
CN1C(=O)c2ccc(S(=O)(=O)c3ccc(C(=O)O)cc3)cc2C1=O | 0.1 | 5.5* | 6.4 | -16.7 | -0.7 | 7.8
N#Cc1c(NC(=O)CN2CCN(c3ccccc3F)CC2)sc2c1CCCC2 | -0.1 | 6.6* | -15.8 | -4.1 | 0.4 | 8.2
CCCSc1ncnc2c1c(-c1ccccc1)cn2-c1cccc(F)c1 | 0.0 | 7.6* | -4.3 | -6.6 | 0.5 | 13.3
CN1CCN(C(=O)c2ccc(-c3nc(Nc4ccccc4)c4ncn(-c5ccsc5)c4n3)cc2)CC1 | 0.0 | -0.3 | 22.6 | -8.3 | x | x
COC(=O)CN1C(=O)C(O)=C(C(C)=O)C1c1ccc(C)cc1 (centres undefined) | -0.1 | -0.3 | 0.2 | 17.3 | x | x
COc1cc(C(=O)N2c3ccccc3N3C(c4c(C)cc(C)cc4C)=NON23)cc(OC)c1OC | 0.2 | 0.4 | -8.5 | -0.9 | x | x
COC(=O)C(CCSC)NC(=O)c1ccc(Cl)cc1Cl (centres undefined) | -0.1 | 9.7* | -3.9 | 8.0 | 0.6 | 9.8
Cc1ccc(OCCCN2CCCC2)c([N+](=O)[O-])c1 | -0.1 | 0.0 | -0.5 | 38.2 | x | x
Cc1ccc(Cl)cc1NC(=O)c1ccccc1Br | -0.1 | -0.7 | 4.1 | -4.2 | x | x
CCCCN1C(=O)C2C(C(=O)Nc3ccc(C)c(Cl)c3)C3C=CC2(O3)C1C(=O)NC1CCCCC1 (centres undefined) | 0.0 | 9.6* | -4.6 | -13.3 | 0.3 | 2.6
O=C(CCCCC(=O)n1nnc2ccccc21)n1nnc2ccccc21 | 0.1 | 1.7 | -7.4 | -7.9 | x | x
O=C(NCC1COC2(CCCCC2)O1)C1(c2ccccc2)CCOCC1 (centres undefined) | 0.7 | 2.2 | 2.8 | 21.1 | x | x
O=C(Nc1ccc2oc(-c3ccc(F)cc3Cl)nc2c1)c1cccc(Cl)c1 | -0.2 | 0.3 | -2.3 | -3.2 | x | x
Cc1ccc(-c2nc3ccccc3c(=O)n2NC(=O)c2ccco2)cc1C | 0.0 | 5.4* | -1.4 | -12.3 | 0.4 | 5.3
COc1ccc(-c2cncc(-c3cc(N4CCN(CCO)CC4)nc(C)n3)c2)cc1 | -0.2 | 7.1* | 5.5 | 1.6 | -1.4 | -8.6
CC1=CC2=NC(=O)/C(=C\c3cc(C)n(-c4cccc(F)c4)c3C)C(=N)N2O1 | 0.2 | -0.4 | 6.9 | -1.9 | x | x
CN(C)c1cccc(Nc2nc(Nc3ccc(N4CCOCC4)cc3)c3ncn(-c4ccsc4)c3n2)c1 | -0.2 | -0.4 | 8.8 | 4.7 | x | x
